# Screening data (PubChem)
# D3 ag: qHTS of D3 Dopamine Receptor Agonist: qHTS; AID 652048, 2013; D3R DiscoveRx beta-arrestin cells, luminescence, 90 min; D(3) dopamine receptor (Homo sapiens), P35462; max activation, %; 410,000 tested, 0.58% active; in the data active = max activation above about 30%; note: 0% is about no effect
# Target sequence (P35462 whole entry, looked up): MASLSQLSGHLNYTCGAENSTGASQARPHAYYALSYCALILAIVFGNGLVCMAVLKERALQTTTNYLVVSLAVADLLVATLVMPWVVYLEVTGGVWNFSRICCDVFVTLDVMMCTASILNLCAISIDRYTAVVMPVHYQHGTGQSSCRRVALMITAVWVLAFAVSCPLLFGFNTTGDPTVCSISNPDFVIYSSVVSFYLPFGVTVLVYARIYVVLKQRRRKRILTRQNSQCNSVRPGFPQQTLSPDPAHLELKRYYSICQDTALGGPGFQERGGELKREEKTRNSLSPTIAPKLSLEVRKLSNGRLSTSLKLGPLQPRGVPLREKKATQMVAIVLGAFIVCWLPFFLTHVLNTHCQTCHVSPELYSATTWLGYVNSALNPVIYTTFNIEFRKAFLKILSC
#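 Agonist-mode cell screen: cells plated at 1500/well and incubated overnight at 37 °C, then exposed to library compounds for 90 min at 37 °C. Detection reagent was added for 30–60 min at room temperature, and luminescence was read.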
# D1 agonist: Allosteric Agonists of the Human D1 Dopamine Receptor: qHTS | HEK293 T-REx D1 cells, calcium flux, agonist mode | AID 504660, 2011 | 360,000 tested, 1% active | activation, % at 2 µM | D(1A) dopamine receptor (Homo sapiens), P21728; in the data active = activation above about 30%; note: 0% is about no effect
#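 Agonism was scored from calcium flux recorded over 180 s (1 read/s) after pintool compound addition, following a 10-cycle baseline. Cells were inducible force-coupled HEK293 TREx D1, plated overnight at 30 C and loaded with no-wash calcium dye.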
# D3 antag: qHTS of D3 Dopamine Receptor Antagonist: qHTS; D(3) dopamine receptor (Homo sapiens), P35462; D3R cells, DiscoveRx beta-arrestin luminescence, antagonist mode; hits give low values; 360,000 tested, 2.5% active; AID 652054, 2013; max response, negative = inhibition, %; in the data active = max response below about -50%; inconclusive = no clear call, values can overlap the other calls; note: % is set by controls: 0 for no effect and ±100 for the full control effect
#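 Cells plated overnight at 1500 cells/well, then exposed to library compounds with dopamine controls for 90 minutes at 37 degrees C. DiscoveRx reagent added for 30–60 minutes at room temperature; luminescence read, quantitative HTS format.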
# D1 PAM: Potentiators of Human D1 Dopamine Receptor: qHTS. 360,000 tested, 0.036% active. potentiation, % at 10 µM. D(1A) dopamine receptor (Homo sapiens), P21728. HEK293 TREx D1 cells, calcium flux, dopamine EC20 potentiation; in the data active = potentiation above about 30%; note: 0% is about no effect
# D1 antag: Antagonist of Human D 1 Dopamine Receptor: qHTS | D(1A) dopamine receptor (Homo sapiens), P21728 | HEK293 TREx D1 cells, calcium flux, dopamine EC80; hits give low values | AID 504652, 2011 | activity change, negative = inhibition, % at 10 µM | 360,000 tested, 3.2% active; in the data active = activity change below about -30%; note: % is set by controls: 0 for no effect and ±100 for the full control effect
#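 Allosteric or orthosteric antagonism assessed as attenuation of the calcium response to EC80 dopamine, added 180 s after compound, in induced HEK293 Trex D1 cells loaded with no-wash calcium dye.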
# Active calls of the source: *; u = inconclusive; x = not tested or not shown. Compounds with a hit are over-represented: about 6.1% of the library has one in this group of screens.
SMILES,D3 ag,D1 agonist,D3 antag,D1 PAM,D1 antag
CCn1nc(C(=O)OCC(=O)Nc2nc(-c3ccc(OC)cc3)cs2)c2ccccc2c1=O,35*,1,90,8,15
O=C(OCc1nc2ccccc2[n+]([O-])c1C(=O)c1ccccc1)c1cccnc1,2,1,-55*,7,7
CS(=O)(=O)N(CC(=O)NCC1CCCO1)c1cc(Cl)cc(Cl)c1 (centres undefined),2,2,-97*,-3,-50*
N#Cc1ccc(COC(=O)c2cnc3ccccc3n2)cc1,-10,7,-5,x,2
Nc1ccccc1C(=O)NCCCN1CCN(c2cccc(Cl)c2)CC1,-10,x,-73*,x,x
Cc1cccc(N2CCN(C(c3cccs3)c3nnnn3C(C)(C)C)CC2)c1C (centres undefined),-11,5,-22,-6,-12
Cc1[nH]c2ccccc2c1CC#N,4,2,23,3,-5
COC(=O)c1ccccc1NS(=O)(=O)c1ccc(F)cc1,-9,-1,16,-2,-36*
CCC(=O)N1c2ccc(S(=O)(=O)CCC(=O)NCc3cccc(OC)c3)cc2CC1C (centres undefined),1,-1,x,3,-15
CC(C)CC1NC(=O)N(CC(=O)NC2CCCc3ccccc32)C1=O (centres undefined),14,0,-22,-2,-36*
COc1cc(Cn2c(=O)oc3ccc(C)cc32)ccc1OC(C)C,2,11,14,-12,-33*
Cc1ccc(C(=O)NCC(=O)OCc2cccc(Br)c2)cc1,1,1,-22,-3,-26
Cc1ccc2c(c1)c(=O)c1ccccc1n2CCCC(=O)Nc1ccc(C)c(C)c1,4,2,x,-1,-1
C/C=C/c1cccc(-c2nc(C(=O)N3CCCCC3)cc3c2[C@H](CCO)N(C(=O)NC(C)C)C3)c1,-9,x,0,x,x
COc1ccc(Cn2c(O)c(C=Nc3ccccc3)c3ccccc3c2=O)cc1,-5,1,-1,0,-6
CCN(CCCNC(=O)c1nn(-c2ccc(OC)cc2)c(=O)c2c1c1ccccc1n2C)c1ccccc1,4,1,x,4,13
c1ccc(OCCn2c(COc3ccccc3)nc3ccccc32)cc1,3,22,x,0,2
O=C(C1=C(O)C(=O)N(c2ncccn2)C1c1cccc(Cl)c1)c1ccco1 (centres undefined),-3,1,-74*,-3,4
OC1(c2ccccc2)CC(c2ccccc2)c2ccccc2O1 (centres undefined),73*,x,5,x,x
COc1cc(OC)c(NC(=S)Nc2cccc(C(C)=O)c2)cc1Cl,-10,4,-60*,-8,-10
C/C(=N/NC(=O)c1nnn(-c2nonc2N)c1COc1ccccc1)c1ccc(O)cc1,-5,8,-3,2,-11
COc1ccc(CNC(=O)C(c2ccco2)N(C(=O)Cc2cccs2)c2cccnc2)cc1 (centres undefined),4,6,3,-3,-35*
Cc1cc(C(=O)COC(=O)c2ccc[nH]c2=O)c(C)n1-c1ccccc1F,0,2,-1,-10,1
COc1ccccc1C(=O)Nc1c(C(=O)Nc2cc(Cl)ccc2C)sc2nc(C)cc(C)c12,-5,-1,x,1,3
Cc1c(C(=O)NCc2ccc(Cl)cc2)sc2nc3n(c(=O)c12)CCCC3,-4,3,x,2,3
SMILES,D3 ag,D1 agonist,D3 antag,D1 PAM,D1 antag
O=C(NCCc1ccc(Cl)cc1)c1ccc2c(c1)N(Cc1ccccc1)C(=O)CS2,9,1,x,-1,3
O=C(Nc1ccccc1)Nc1cccc(C(F)(F)F)c1,4,22,15,-2,-37*
O=C(Nc1ccc(F)cc1)c1sc(Cl)nc1-c1ccccc1,3,-1,4,1,16
C[C@@H]1C/C=C/C=C/C=C/C=C/[C@H](O[C@@H]2O[C@H](C)[C@@H](O)[C@H](N)[C@@H]2O)C[C@@H]2O[C@](O)(C[C@@H](O)C[C@H]3O[C@@H]3/C=C/C(=O)O1)C[C@H](O)[C@H]2C(=O)O,7,x,x,x,x
COC(=O)c1cc(NC(=S)NCc2ccc(Cl)cc2)cc(C(=O)OC)c1,-2,29,6,-4,-17
CCC(=O)N1c2ccc(S(=O)(=O)NC3CCCCC3)cc2CC1C (centres undefined),21,16,-6,-7,-2
CCc1nnc(NS(=O)(=O)c2ccc(NC(=S)NC(=O)c3ccc(OC)cc3)cc2)s1,0,2,-19,11,-32*
O=C(Nc1ccc(C(F)(F)F)cc1)N1CCN(c2ccnc3cc(Cl)ccc23)CC1,-5,13,-2,-14,-37*
COc1ccc(OC)c(C2=NS(=O)(=O)N(C)C(C(=O)NCc3cccs3)=C2)c1,1,41*,-1,-5,-7
CCSc1nc2ccccc2c(OCc2ccc(Cl)cc2)c1C(=O)OC,16,18,x,1,-4
CN(CC(=O)NCc1ccc(Cl)cc1)S(=O)(=O)c1ccc2c(c1)c(=O)n(C)c(=O)n2C,5,0,x,4,-44*
O=C(NN1C(=O)NC2(CCCCC2)C1=O)c1ccc(-c2ccccc2Cl)o1,-6,3,-52*,-1,20
COc1ccc(CN2CC[C@H]3C=CCc4cccc(c43)C2)cc1,-34,3,-103*,-7,x
COc1cccc(CNC(=O)CN2C(=O)CSc3ccc(S(=O)(=O)N(C)C)cc32)c1,-13,1,x,-3,-2
Cc1sc2ncnc(N/N=C/c3ccc(O)cc3)c2c1C,6,1,18,-6,-86*
CC(=O)N(C1=C(N)C(=O)c2ccccc2C1=O)C(C)C,1,7,2,-3,32
Cc1ccc(OCCCn2ccnc2)c(Br)c1,2,5,-2,-7,-68*
CC(C)c1cc(=O)oc2c3c4c(cc12)CCCN4CCC3,9,30*,16,-5,6
Cc1ccc(OCCCCN2CCc3ccccc3C2)c(C)c1,-31,0,-106*,-7,-6
OC(c1ccc(-c2ccccc2)cc1)c1ncc(-c2ccccc2F)[nH]1 (centres undefined),1,x,-21,x,x
COc1ccccc1NC(=O)NCc1ccc2c(c1)OCO2,x,1,x,-6,6
COCCn1c(SCC(=O)c2ccccc2)nc2c(c1=O)SC(C)C2 (centres undefined),-14,2,-28,-5,-2
Cc1cc(=O)oc2c3c4c(cc12)OCCN4CCC3,-7,15,21,4,8
